Values joined by “and” are separate entries in the source; they are usually repeats but may differ in a detail not shown here. Equal entries are not always repeated. Records with an inconclusive call do not appear. Unmarked numbers belong to inactive results. Active and inactive are the calls of the source. Calls follow the shape of the dose curve; as a rule, active = well fitted curve in the direction sought with a large enough effect; inconclusive = small, poorly fitted or top-dose-only effect, or another doubt; inactive = no such curve, though single readings can be large; an effect the other way counts as inactive or inconclusive.
Experiments:
[1] = molecular target: Cellular tumor antigen p53 (Homo sapiens) (UniProt P04637); assay: Primary qHTS for small molecule compounds that upregulate eGFP-tagged delta133p53alpha (in N-terminal) cells. (AID 2060322); conditions: NCI-H358 eGFP-delta133p53alpha fluorescence, 24 h; activation: stronger effect = higher value; also: nearly all actives have a fitted effect of over 75% in size;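 as to activation: cells pre-induced with doxycycline then dosed without doxycycline; series mostly up to about 56 µM; 0% = DMSO vehicle and 100% = reference activator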
Summary of the method: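 NCI-H358 cells pre-induced 24 h with 10 ng/ml doxycycline for eGFP-delta133p53alpha, plated dox-free and exposed 24 h at 37C to titrated compounds. Fixed, Hoechst-stained; gated GFP peak intensity by laser scanning cytometry, normalized to DMSO (0%) and 57.5 uM 5-azacytidine (100%).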

[2] = BET inhibitor-based combinations targeting novel dependencies in MECOM-rearranged (r) AML: SET-2 cell line (AID 2202231); conditions: SET-2 AML cells viability, CellTiter-Glo luminescence, 48 h; viability: stronger effect = lower value, concentration not given here; also: nearly all actives have a fitted effect of over 35% in size;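 as to viability: plate controls were DMSO treated cells for no effect and wells without cells for full effect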
Summary of the method: (§1)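 Viability of cells (500 per well) is scored by luminescent CellTiter-Glo at 48 hr post-dosing. Eleven-point titrations are normalized to DMSO and empty controls and reduced to AUC values.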

[3] = BET inhibitor-based combinations targeting novel dependencies in MECOM-rearranged (r) AML: OCI-AML3 cell line (AID 2202232); conditions: Potency: OCI-AML3 viability; also: nearly all actives have a fitted effect of over 35% in size
Summary of the method: as §1

[4] = BET inhibitor-based combinations targeting novel dependencies in MECOM-rearranged (r) AML: MV-4-11 cell line (AID 2202233); also: nearly all actives have a fitted effect of over 45% in size
Summary of the method: (§2)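 Using pin-tool transfer, drugs were added in 11 doses to cells (500/well), incubated 48 hr, and assessed with CellTiter-Glo. Z-AUC is a mean-centring transformation applied separately to each screened line.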

[5] = BET inhibitor-based combinations targeting novel dependencies in MECOM-rearranged (r) AML: HNT-34 cell line (AID 2202234); also: nearly all actives have a fitted effect of over 35% in size
Summary of the method: as §2

[6] = BET inhibitor-based combinations targeting novel dependencies in MECOM-rearranged (r) AML: UCSD-AML1 cell line (AID 2202235); also: nearly all actives have a fitted effect of over 40% in size
Summary of the method: as §2

[7] = BET inhibitor-based combinations targeting novel dependencies in MECOM-rearranged (r) AML: AML-191 cell line (AID 2202236; also: nearly all actives have a fitted effect of over 35% in size)
Summary of the method: as §1

[8] = BET inhibitor-based combinations targeting novel dependencies in MECOM-rearranged (r) AML: AML-194 cell line (AID 2202237; also: nearly all actives have a fitted effect of over 40% in size)
Summary of the method: as §1
Potency is read from the fitted curve at half-maximal effect.

Chain of Cellular tumor antigen p53 (Homo sapiens) (P04637 whole entry, looked up): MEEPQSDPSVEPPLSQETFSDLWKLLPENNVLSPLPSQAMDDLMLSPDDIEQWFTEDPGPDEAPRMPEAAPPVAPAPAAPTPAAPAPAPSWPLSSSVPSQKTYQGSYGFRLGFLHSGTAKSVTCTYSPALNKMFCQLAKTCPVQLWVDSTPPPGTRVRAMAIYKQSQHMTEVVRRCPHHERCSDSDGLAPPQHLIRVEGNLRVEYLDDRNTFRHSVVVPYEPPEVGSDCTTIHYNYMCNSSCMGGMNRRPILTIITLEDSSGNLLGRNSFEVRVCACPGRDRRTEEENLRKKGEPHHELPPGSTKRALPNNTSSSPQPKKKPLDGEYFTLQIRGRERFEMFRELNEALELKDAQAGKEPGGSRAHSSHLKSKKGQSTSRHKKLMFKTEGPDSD

Compound | activation [1] | viability [2] | Potency [3] | Potency [4] | Potency [5] | Potency [6] | Potency [7] | Potency [8] | Potency [1] | Potency [2]
CN1CC(=O)NC1=NC(=O)Nc1cccc(Cl)c1 | -20.6% | 111% | inactive | inactive | inactive | inactive | inactive | inactive |  | 
Oc1ccc(-c2ccc(-c3cc(Nc4cccc(CNC5CC5)c4)n[nH]3)cc2)c(O)c1 |  |  | 1.86 µM (active) | 1.18 µM (active) | 3.72 µM (active) | 2.35 µM (active) | 2.95 µM (active) | 3.72 µM (active) | 43.2 µM (active) | 7.42 µM (active)
CCCCCN=C(N)N/N=C/c1c[nH]c2ccc(OC)cc12 | 9.6% |  | 8.33 µM (active) | 8.33 µM (active) | 9.34 µM (active) | 16.6 µM (active) | 18.6 µM (active) | 20.9 µM (active) |  | 23.5 µM (active)
Nc1nc(Cl)nc2c1ncn2[C@H]1C[C@H](O)[C@@H](CO)O1 | 24.5% |  | 0.0833 µM (active) | 0.0934 µM (active) | 0.0742 µM (active) | 0.0295 µM (active) | 0.0833 µM (active) | 0.0742 µM (active) |  | 0.263 µM (active)
O=C(Nc1c(Cl)cncc1Cl)c1ccc(OC(F)F)c(OCC2CC2)c1 | -4.21% | 98.8% | inactive | inactive | inactive | inactive | inactive | inactive |  | 
CCC(C)SSc1ncc[nH]1 (stereo not given) | -4.29% |  | 8.33 µM (active) | 2.63 µM (active) | 9.34 µM (active) | 7.42 µM (active) | 5.25 µM (active) | 7.42 µM (active) |  | 11.8 µM (active)
C=C(C)[C@@H]1CC[C@]2(C(=O)O)CC[C@]3(C)[C@H](CC[C@@H]4[C@@]5(C)CC[C@H](O)C(C)(C)[C@@H]5CC[C@]43C)[C@@H]12 | 7.46% | 115% | inactive | inactive | inactive | inactive | inactive | inactive |  | 
COc1cccc2c1C(=O)c1c(O)c3c(c(O)c1C2=O)C[C@@](O)(C(=O)CO)C[C@@H]3O[C@H]1C[C@H](N)[C@H](OC2CCCCO2)[C@H](C)O1 (stereo not given in full) | 3.12% |  | 0.186 µM (active) | 18.6 nM (active) and 74.2 nM (active) | 332 nM (active) and 235 nM (active) | 209 nM (active) and 263 nM (active) | 118 nM (active) and 372 nM (active) | 332 nM (active) and 296 nM (active) |  | 1.32 µM (active) and 833 nM (active)
O=C1C[C@@H](c2ccc(O)cc2)Oc2cc(O)cc(O)c21 | -17.7% | 109% | inactive | inactive | inactive | inactive | inactive | inactive |  | 
c1ccc2c(-c3cnn4cc(-c5ccc(N6CCNCC6)cc5)cnc34)ccnc2c1 | 75.9% |  | 2.95 µM (active) | 0.934 µM (active) | 4.68 µM (active) | 2.95 µM (active) | 2.63 µM (active) | 2.63 µM (active) |  | 3.32 µM (active)
CC(C)C[C@H](NC(=O)[C@H](CCc1ccccc1)NC(=O)CN1CCOCC1)C(=O)N[C@@H](Cc1ccccc1)C(=O)N[C@@H](CC(C)C)C(=O)[C@@]1(C)CO1 |  |  | 0.0209 µM (active) | 0.0209 µM (active) | 0.0235 µM (active) | 0.0417 µM (active) | 0.0525 µM (active) | 0.0525 µM (active) | 110 nM (active) and 273 nM (active) | 0.0833 µM (active)
O=C(O)c1cn(-c2ccc(F)cc2)c2cc(N3CCNCC3)c(F)cc2c1=O | -9.7% | 96.6% | inactive | inactive | inactive | inactive | inactive | inactive |  | 
COC(=O)C1=C(C)NC(C)=C(C(=O)OCCCN2CCC(c3ccccc3)(c3ccccc3)CC2)C1c1cccc([N+](=O)[O-])c1 (stereo not given) | 2.93% |  | 29.5 µM (active) | 10.5 µM (active) | 18.6 µM (active) | 14.8 µM (active) | 26.3 µM (active) | 20.9 µM (active) |  | 18.6 µM (active)
CCCc1cc(=O)[nH]c(=S)[nH]1 | -13.4% and -2.19% | 110% | inactive | inactive | inactive | inactive | inactive | inactive |  | 
CN[C@H]1CCc2cc(OC)c(OC)c(OC)c2-c2ccc(OC)c(=O)cc21 | 7.86% |  | 0.0934 µM (active) | 0.105 µM (active) | 0.0833 µM (active) | 0.105 µM (active) | 0.105 µM (active) | 0.105 µM (active) |  | 0.186 µM (active)
